# Screens deposited in PubChem BioAssay by The Scripps Research Institute Molecular Screening Center.
# hgDAF-12 ag: activates the H. glycines DAF-12 receptor ligand-binding domain; HEK293 GAL4-hgDAF12 UAS-luciferase reporter, agonist luminescence; normalized to butyrate control; activation, % at 6.8 µM; 370,000 tested, 1.8% active;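 active = activation above a cutoff set at the mean of all screened compounds plus 3 SD, cut at about 10% in these data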;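 also: 0% = DMSO wells and 100% = sodium butyrate wells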
# SMARCA2 activ: increases SMARCA2 function in MMTV reporter cells; MG213 cells, MMTV-luciferase reporter, dexamethasone, overnight; activation, % at 9.1 µM; 370,000 tested, 1% active; AID 652017; in the data active = activation above about 7.8%;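 also: 0% = vehicle wells and 100% = reference activator wells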
# DAX1 inh-1: blocks DAX1 repression of SF-1 activated StAR promoter; HEK293T StAR-luciferase reporter, SF-1/DAX-1 repression relief; inhibition, % at 6.8 µM; 370,000 tested, 1.1% active;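 active = inhibition above the mean over all tested compounds plus 3 SD, cut at about 3.6% in these data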;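 also: 0% = DAX-1 cells with DMSO and 100% = cells lacking DAX-1 with DMSO; higher inhibition means more luminescence from relief of DAX-1 repression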
# ssDAF-12 act: S. stercoralis DAF-12 activation, primary screen. HEK293 ssDAF-12/GRIP1 lit1-tk-luc reporter, luminescence; % of 3 µM dafachronic acid response. activation, % at 6.8 µM. 370,000 tested, 1% active;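 active = activation above the mean over all tested compounds plus 3 SD, cut at about 0.9% in these data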;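 also: 0% = DMSO-only wells and 100% = 3 µM delta7-dafachronic acid wells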
# hcDAF-12 act: H. contortus DAF-12 activation, primary screen | 370,000 tested, 1.4% active | HEK293 hcDAF-12 lit1-tk-luc reporter, luminescence; 0% DMSO, 100% Δ7-dafachronic acid | activation, % at 6.8 µM;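 active = activation above the mean of all tested compounds plus 3 SD, cut at about 5.5% in these data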;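 also: 100% = response to 3 µM Δ7-dafachronic acid high control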
# DAX1 inh-2: NR0B1 (DAX1) inhibition; P51843; HEK293 Gal4-DAX1 luciferase reporter, luminescence; inhibition, % at 6.75 µM; 340,000 tested, 0.99% active;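 active = inhibition above the mean over all tested compounds plus 3 SD, cut at about 4.2% in these data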;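 also: 0% = DAX1-transfected cells with DMSO and 100% = empty-vector control cells with DMSO; inhibition shows as a rise in luminescence from relieved DAX1 repression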
# Target sequence (P51843 207-470 limits assumed): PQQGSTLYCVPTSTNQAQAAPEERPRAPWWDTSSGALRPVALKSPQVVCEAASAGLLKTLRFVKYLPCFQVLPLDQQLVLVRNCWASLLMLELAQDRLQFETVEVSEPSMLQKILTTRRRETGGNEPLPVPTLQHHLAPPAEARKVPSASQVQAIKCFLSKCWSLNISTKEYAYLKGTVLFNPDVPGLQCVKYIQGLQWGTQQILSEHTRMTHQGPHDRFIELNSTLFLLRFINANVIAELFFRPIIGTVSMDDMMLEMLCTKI
# LXRb hcDAF ctr: LXR-beta agonism as hcDAF-12 counter-screen. shares compounds with hcDAF-12 act. HEK293 Gal4-LXR tk-luc reporter, luminescence, 24 h; normalized: DMSO 0%, positive control 100%. activation, % at 6.8 µM. 3,400 tested, under 10 active;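 active = mean percent activation of the reporter above a cutoff set as the average over tested compounds plus their standard deviation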
# Target sequence (P55055 whole entry, looked up, the tested form may be a part): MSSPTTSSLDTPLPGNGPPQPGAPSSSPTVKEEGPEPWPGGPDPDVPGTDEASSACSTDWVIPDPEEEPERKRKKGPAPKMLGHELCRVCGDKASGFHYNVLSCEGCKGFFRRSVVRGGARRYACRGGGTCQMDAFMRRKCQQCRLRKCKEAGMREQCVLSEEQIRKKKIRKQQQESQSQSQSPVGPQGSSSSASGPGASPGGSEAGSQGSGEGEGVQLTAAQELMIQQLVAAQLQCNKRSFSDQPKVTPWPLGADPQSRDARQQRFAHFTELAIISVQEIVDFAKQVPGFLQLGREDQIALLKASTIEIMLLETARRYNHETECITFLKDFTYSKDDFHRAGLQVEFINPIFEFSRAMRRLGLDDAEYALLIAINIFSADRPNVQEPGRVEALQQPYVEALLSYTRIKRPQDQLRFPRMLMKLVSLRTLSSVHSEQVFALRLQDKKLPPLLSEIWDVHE
# hcDAF12 conf: confirmation of H. contortus DAF-12 agonists; shares compounds with hcDAF-12 act; 3,400 tested, 61% active; activation, % at 6.8 µM; HEK293 hcDAF-12 lit1-tk-luc reporter, luminescence; % of Δ7-dafachronic acid response;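 active = mean activation across triplicate tests above the threshold derived from the earlier primary screen, cut at about 5.5% in these data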;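 also: 0% = DMSO only wells and 100% = 3 µM Δ7-dafachronic acid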
# hgDAF12 conf: hgDAF-12 agonism, confirmation assay | HEK293 GAL4-hgDAF12 luciferase reporter, agonist mode; percent of butyrate response | activation, % at 6.8 µM | 3,300 tested, 80% active | shares compounds with hgDAF-12 ag;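 active = mean activation over triplicate wells above the hit cutoff derived from the earlier primary screen, cut at about 11% in these data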;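 also: 0% = DMSO low control and 100% = 2 mM sodium butyrate high control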
# LXR ag 2: LXR-beta agonism as DAF-12 counter-screen; 3,300 tested, under 10 active; HEK293 Gal4-LXR luciferase reporter, 24 h; shares compounds with hgDAF-12 ag; activation, % at 6.8 µM; AID 743051;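 active = mean activation of the triplicate above a set limit carried over from the primary screen, none filed active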
# An asterisk follows results filed as active; x = not tested or not shown. In the library only some 4.8% were active in any assay of this set; here they are far more common.
SMILES,hgDAF-12 ag,SMARCA2 activ,DAX1 inh-1,ssDAF-12 act,hcDAF-12 act,DAX1 inh-2,LXRb hcDAF ctr,hcDAF12 conf,hgDAF12 conf,LXR ag 2
CC1(c2ccc(NC(=O)c3ccccc3F)cc2)CC1(Cl)Cl (stereo unspecified),17.3*,5.4,2.5,0.6,9.6*,4.3*,1.3,6.3*,15.7*,0.7
O=C(Nc1ccc2c(c1)OCCO2)c1cccc(Cl)c1,17.6*,4.7,2.0,-0.1,9.9*,3.3,1.2,3.7,15.4*,0.7
O=C(O)/C=C\C(=O)Nc1ccccc1C#Cc1ccc(Br)cc1,21.6*,2.1,3.8*,2.1*,16.4*,3.3,0.1,1.1,16.0*,0.6
Cc1cc(C)c(S(=O)(=O)Nc2nnc(C)s2)c(C)c1,1.4,0.7,0.3,-0.7,-0.8,0.8,x,x,x,x
O=C(Nc1nc2c(s1)CCCC2)c1ccc(Br)o1,16.2*,1.1,2.3,1.3*,12.6*,0.4,1.9,10.4*,18.4*,1.1
O=C(COC(=O)c1ccc(F)cc1Cl)Nc1cccc(S(=O)(=O)N2CCOCC2)c1,0.0,-4.0,-0.1,-1.0,-0.8,-0.9,x,x,x,x
Brc1c(-c2ccccc2)nc2n1Cc1ccccc1-2,16.4*,4.4,2.2,1.8*,11.4*,3.7,0.9,11.1*,18.1*,0.6
O=C1C2CCCN2C(c2ccccc2)N1c1cccc(Cl)c1 (stereo unspecified),0.9,-3.3,-0.2,-1.1,0.4,1.1,x,x,x,x
CCOc1cc(C2NN=C(c3ccccc3)S2)ccc1OCc1ccccc1Cl (stereo unspecified),16.3*,1.9,3.4,1.4*,8.7*,5.9*,1.6,9.2*,16.5*,0.7
Cc1occc1C(=O)N/N=C/c1ccc(-c2ccccc2)cc1,18.9*,6.6,2.8,1.1*,7.9*,-0.2,1.8,5.4,20.9*,1.0
Cc1ccccc1-c1cc(-c2ccccc2O)n[nH]1,16.1*,-1.7,3.5,1.4*,10.7*,5.6*,0.9,8.1*,18.3*,0.8
Cc1c(C(=O)Nc2nccs2)oc2ccccc12,17.8*,2.7,3.1,3.2*,14.9*,4.6*,1.4,13.2*,25.0*,1.1
O=C(Nc1ncc(Cc2ccccc2)s1)c1cccs1,15.0*,3.8,3.0,0.5,8.4*,0.7,1.9,8.0*,20.0*,1.4
Nc1nc(-c2ccc3c(c2)OCCO3)c(CC(=O)O)s1,1.0,-0.1,0.1,-1.1,-0.9,0.2,x,x,x,x
N/C(=N\OC(=O)c1cccc2ccccc12)c1cccnc1,14.4*,7.8,0.7,1.6*,12.0*,-0.2,0.3,9.0*,12.3*,0.3
Cc1ccc(NC(=O)c2ccc([N+](=O)[O-])o2)cc1C,-5.7,7.7,-2.9,-0.6,-1.2,-1.3,x,x,x,x
Cc1ccc(-c2cc(-c3ccccc3[N+](=O)[O-])[nH]n2)c(O)c1,14.2*,-1.1,3.4,2.3*,9.9*,5.3*,1.0,9.6*,15.8*,0.7
O=c1oc2cc(O)ccc2cc1S(=O)(=O)c1ccccc1,-0.8,-1.8,-0.2,-0.8,-0.5,0.4,x,x,x,x
Cc1ccc(N/C=C/C(=O)c2ccccc2)cc1Br,18.6*,6.3,3.8*,3.4*,16.4*,1.6,2.4,16.1*,25.3*,1.2
CCCc1ccc(OCc2ccc(C(=O)O)o2)c(OC)c1,8.4,5.6,2.6,0.2,4.0,-1.8,x,x,x,x
COc1ccc(S(=O)(=O)N2Cc3ccccc3CC2C(=O)Nc2nccs2)cc1OC (stereo unspecified),8.3,5.1,1.5,0.8,5.4,0.9,x,x,x,x
C=CCNc1ncnc2c1cnn2-c1ccc(OC)cc1,14.2*,4.8,4.3*,0.9*,6.6*,3.6,1.6,5.8*,17.2*,0.8
Cc1ccc(-c2nc(-c3nccc4ccccc34)oc2-c2ccccc2)cc1,17.2*,3.9,2.6,0.8,7.7*,3.9,1.2,9.5*,16.2*,0.8
O=C(Nc1nccs1)c1ccc2ccccc2c1,21.0*,3.4,2.5,2.2*,17.4*,2.7,1.9,13.7*,26.4*,1.0
CCC(=O)N1N=C(c2cccs2)CC1c1ccc(OC)cc1 (stereo unspecified),0.8,2.4,-0.4,-1.8,-0.3,-0.2,x,x,x,x
SMILES,hgDAF-12 ag,SMARCA2 activ,DAX1 inh-1,ssDAF-12 act,hcDAF-12 act,DAX1 inh-2,LXRb hcDAF ctr,hcDAF12 conf,hgDAF12 conf,LXR ag 2
O=C(c1cn(-c2ccccc2)nc1-c1cccs1)N1CCN(c2ccc(F)cc2)CC1,-1.3,1.3,0.2,-1.2,-1.5,1.2,x,x,x,x
O=[N+]([O-])c1ccc(CSc2nc3ccccc3[nH]2)cc1,6.5,4.4,1.3,0.5,5.4,0.2,x,x,x,x
O=c1cc(-c2ccccc2)[nH]c2nc3ccccc3n12,13.8*,4.2,3.7*,1.5*,10.8*,0.9,1.9,15.2*,19.4*,1.1
Cc1nnc(N/N=C\c2ccc(-c3ccccc3[N+](=O)[O-])o2)n1N,-6.0,-2.1,-1.8,-1.0,3.8,0.8,x,x,x,x
CCOC(=O)c1nnsc1-c1ccc(-c2snnc2C(=O)OCC)cc1,0.6,-3.4,-0.1,-1.2,0.8,4.0,x,x,x,x
Cc1ccc(NC(=O)c2onc(C)c2Cl)cc1,18.2*,5.8,3.3,0.9,9.1*,2.2,0.9,11.6*,15.5*,0.5
Cc1cnc(NC(=O)c2ccncc2)s1,9.4,-2.7,2.3,0.3,4.6,0.5,x,x,x,x
O=C(Nc1cccc2ccccc12)c1csc([C@@H]2C[C@H](O)[C@@H](CO)O2)n1,1.9,-3.5,1.1,-1.5,-0.2,x,x,x,x,x
CC(=O)OCC1=C(C(=O)OC(C)(C)C)N2C(=O)[C@@H](NC(=O)Cc3ccccc3)[C@H]2SC1,0.8,-2.8,-0.7,-0.7,-0.5,-0.4,x,x,x,x
N=C1C(c2ccccc2)=C(O)CN1c1cccc2ccccc12,-1.6,-3.5,0.3,-1.4,-0.4,-1.2,x,x,x,x
COc1cccc(-c2csc(N3CCN(C(=S)Nc4cccc(Cl)c4)CC3)n2)c1,1.1,-3.7,-0.6,-1.3,-0.4,0.9,x,x,x,x
Cc1ccc(NC(=O)/C=C/c2cccs2)c([N+](=O)[O-])c1,13.5*,3.6,0.7,-0.6,6.8*,2.0,1.0,6.5*,18.6*,0.9
O=C(/C=C/c1ccco1)Nc1ccc2c(c1)OCCO2,15.6*,0.3,4.4*,0.2,7.5*,-0.1,1.3,8.9*,18.3*,1.1
COc1ccc(Cn2c(-c3ccc(OC)cc3)nc3ccccc32)cc1,-0.8,-3.5,1.1,-0.5,-0.1,0.3,x,x,x,x
CCOC(=O)c1c(C)oc2c1c1c(c3ccccc32)OCN(Cc2cccnc2)C1,x,x,x,x,x,0.3,x,x,x,x
